This is part of a sample that, as a whole, favours compounds with a hit. Of some 83,000 tested, about 20% had one in any assay.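 Negative percent growth values reflect cell death: -40 means 40% of the cells present at the start died, and -100 means all died.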 Active and inactive are the calls of the source. The calls were made as follows: active = growth percent below 10; inactive = the rest.
System: 786-0 renal
Test: NCI-60 one-dose screen, 48 h (100 = growth as untreated, 0 = no growth, -100 = all killed)
Details: 10 µM unless noted

SMILES | growth
Nc1[nH]nc2nc(-c3ccccc3)n3c4ccccc4nc3c12 | 106% (inactive)
CN1CCOCCN(C)Cc2ccc3ccc(cc3c2)CN(C)CCOCCN(C)Cc2ccc3ccc(cc3c2)C1 | 75.8% (inactive)
COc1ccc(/C=N/Nc2c3ccccc3nc3ccccc23)cc1 | 90.8% (inactive)
C=C1C(=O)O[C@H]2[C@H]1CC/C(CNC(=O)Cc1c[nH]c3ccccc13)=C\CC[C@@]1(C)O[C@@H]21 | -36.4% (active)
COc1ccc2c(c1)CC[C@@H]1[C@@H]2CC[C@]2(C)c3c(cc(C#N)c4c3sc3ccccc34)C[C@@H]12 | 111% (inactive)
O=C(c1c[nH]c2ccccc12)c1n[nH]c(=S)n1-c1ccc([N+](=O)[O-])cc1 | 115% (inactive)
Cc1c2cnccc2c(C)c2c1c1cc(CO)ccc1n2C | -13.1% (active)
COc1cc(-c2nccc3[nH]c(-c4cccc5[nH]ccc45)nc23)cc(OC)c1OC | 7.27% (active)
Clc1ccc(-c2nc(C(Cl)Cl)nc3cc(-c4ccccc4)nn23)cc1 | 79.9% (inactive)
CC1=Nc2cnc(Nc3ccc(N4CCCCC4)cc3)nc2Nc2ccccc21 | 51.8% (inactive)
CN(C)c1ccc([C@@H](C(=O)Nc2cccc([N+](=O)[O-])c2)N(C(=O)c2cc3ccccc3[nH]2)c2cccc([N+](=O)[O-])c2)cc1 | 95.5% (inactive)
O=C(CSc1nnnn1-c1ccccc1)Nc1ccc(Oc2ccccc2)cc1 | 102% (inactive)
COc1cc(/C=C/C(=O)c2cccc(-n3cc(-c4ccc(Cl)cc4)[nH]c3=O)c2)ccc1O | 84.3% (inactive)
Oc1c(CN2CCC(N3CCOCC3)CC2)cc(Cc2cc(CN3CCC(N4CCOCC4)CC3)c(O)c3ncccc23)c2cccnc12 | 25.5% (inactive)
c1ccc2cc(Cn3cc(CSc4nc5ccccc5s4)nn3)ccc2c1 | 101% (inactive)
CN(C)Cc1cc(C(C)(C)C)cc(Br)c1O | 101% (inactive)
CCN(CC)CCOc1ccc(/C(=C(\C)Cc2ccc(OC)cc2)c2ccc(OC(=O)NCc3ccccc3)cc2)cc1 | 56.7% (inactive)
C=C1C(=O)O[C@H]2[C@H]1CC/C(COC(=O)NCc1ccc(Cn3c(=O)sn(-c4ccc(I)cc4)c3=O)cc1)=C\CC[C@@]1(C)O[C@@H]21 | 75.2% (inactive)
O=c1oc2ccccc2cc1-c1nn(-c2ccccc2)cc1-c1nn[nH]n1 | 104% (inactive)
O=c1oc2c(cc1-c1ccccc1)c(=O)[nH]c1ccccc12 | 85.9% (inactive)
CC1=C(Cl)C(=O)c2cc(C)ccc2C1=O | 102% (inactive)

System: COLO 205 colon
Test: as above
Details: 10 µM unless noted

SMILES | growth
O=c1oc2c(cnc3ccccc32)cc1-c1cccc(Cl)c1 | 118% (inactive)
CCOC(=O)c1c(C)nc2c(c1N)C(=O)C(=O)N2Cc1ccc(OC)cc1 | 123% (inactive)
CCNC(=O)N1CCc2c(Br)c3c(c(OC)c2C1Cc1ccc(OC)cc1)OCO3 (stereo unspecified) | 3.06% (active)
COc1cc2c(c(OC)c1OC)CCC(c1cccc(C(=O)Nc3ccc(Br)cc3)c1)O2 (stereo unspecified) | 76.5% (inactive)
OC1CSSC1Cn1cnc2c(Nc3ccc(OCc4cccc(F)c4)c(Cl)c3)ncnc21 (stereo unspecified) | -58.3% (active)
Cc1ccc(OCCOCCOCCOc2ccc(C)n(O)c2=S)c(=S)n1O | 7.96% (active)
C=CN(C(=O)N1CCN(c2cc3c(cc2F)c(=O)c(C(=O)O)cn3C2CC2)CC1)c1nc(-c2ccc(Cl)cc2)cs1 | 84.2% (inactive)
C#CCOc1cccc(Nc2ncnc3cc(NC(=O)CCl)ccc23)c1 | -79.9% (active)
Cc1nc2ccccc2c(/C=C/c2ccc(F)cc2)c1C(=O)/C=C/c1ccccc1 | 10.5% (inactive)
COc1cc(/C=C/C(=O)N2CCN(C(=O)c3cc(OC)c(OC)c(OC)c3)CC2)ccc1OCCCOc1cc2c(cc1OC)C(=O)N1CCC[C@H]1C=N2 | -63.4% (active)
O=C(NC1CCC(Br)CC1)C1CCCC(S(=O)(=O)NC2CCCCC2)C1 (stereo unspecified) | 13% [25 µM] (inactive)
COc1cc(/C=C/c2cn[nH]c2-c2ccc(C)cc2)cc(OC)c1OC | 12.6% (inactive)
COc1ccc(C/C(C)=C(\c2ccc(Cl)cc2)c2ccc(OCCN3CCCC3)cc2)cc1 | 47.8% (inactive)
CN(C)Cc1ccc(NC(=O)c2cncc(C#Cc3cnc(N)c4ncccc34)c2)cc1C(F)(F)F | 44.6% (inactive)
COC(=O)c1c(C)nc(C)c2c1C(=O)C=C(NCc1ccccc1)C2=O | 78.5% (inactive)
N#CSc1c[nH]c2ccc(/C=C/C(=O)/C=C(O)/C=C/c3ccc4[nH]cc(SC#N)c4c3)cc12 | -39.7% (active)
Cc1ccc(-c2nc(SCC(=O)N3CCN(c4cc5c(cc4F)c(=O)c(C(=O)O)cn5C4CC4)CC3)nc(Cl)c2C#N)cc1 | 108% (inactive)
COC(=O)/C=C1/SC(=NCc2ccccc2)N(CCc2c[nH]c3ccccc23)C1=O | 98.7% (inactive)
C=C(C)[C@@H]1CC[C@]2(C(=O)N3CCN(C)CC3)CC[C@]3(C)[C@H](CC[C@@H]4[C@@](C)(CCC(=O)O)[C@H](C(=C)C)CC[C@]43C)[C@@H]12 | 94.3% (inactive)
Nc1[nH]nc2nc(-c3ccccc3)n3c4ccccc4nc3c12 | 112% (inactive)

SMILES | growth
CN1CCOCCN(C)Cc2ccc3ccc(cc3c2)CN(C)CCOCCN(C)Cc2ccc3ccc(cc3c2)C1 | 94.6% (inactive)
COc1ccc(/C=N/Nc2c3ccccc3nc3ccccc23)cc1 | 103% (inactive)
C=C1C(=O)O[C@H]2[C@H]1CC/C(CNC(=O)Cc1c[nH]c3ccccc13)=C\CC[C@@]1(C)O[C@@H]21 | -74.9% (active)
COc1ccc2c(c1)CC[C@@H]1[C@@H]2CC[C@]2(C)c3c(cc(C#N)c4c3sc3ccccc34)C[C@@H]12 | 110% (inactive)
O=C(c1c[nH]c2ccccc12)c1n[nH]c(=S)n1-c1ccc([N+](=O)[O-])cc1 | 96.8% (inactive)
Cc1c2cnccc2c(C)c2c1c1cc(CO)ccc1n2C | -51.2% (active)
COc1cc(-c2nccc3[nH]c(-c4cccc5[nH]ccc45)nc23)cc(OC)c1OC | -62.9% (active)
Clc1ccc(-c2nc(C(Cl)Cl)nc3cc(-c4ccccc4)nn23)cc1 | -8.35% (active)
CC1=Nc2cnc(Nc3ccc(N4CCCCC4)cc3)nc2Nc2ccccc21 | 81.3% (inactive)
CN(C)c1ccc([C@@H](C(=O)Nc2cccc([N+](=O)[O-])c2)N(C(=O)c2cc3ccccc3[nH]2)c2cccc([N+](=O)[O-])c2)cc1 | 102% (inactive)
O=C(CSc1nnnn1-c1ccccc1)Nc1ccc(Oc2ccccc2)cc1 | 110% (inactive)
COc1cc(/C=C/C(=O)c2cccc(-n3cc(-c4ccc(Cl)cc4)[nH]c3=O)c2)ccc1O | 124% (inactive)
Oc1c(CN2CCC(N3CCOCC3)CC2)cc(Cc2cc(CN3CCC(N4CCOCC4)CC3)c(O)c3ncccc23)c2cccnc12 | 9.1% (active)
c1ccc2cc(Cn3cc(CSc4nc5ccccc5s4)nn3)ccc2c1 | 102% (inactive)
CN(C)Cc1cc(C(C)(C)C)cc(Br)c1O | 102% (inactive)
CCN(CC)CCOc1ccc(/C(=C(\C)Cc2ccc(OC)cc2)c2ccc(OC(=O)NCc3ccccc3)cc2)cc1 | -56.1% (active)
C=C1C(=O)O[C@H]2[C@H]1CC/C(COC(=O)NCc1ccc(Cn3c(=O)sn(-c4ccc(I)cc4)c3=O)cc1)=C\CC[C@@]1(C)O[C@@H]21 | 36.9% (inactive)
O=c1oc2ccccc2cc1-c1nn(-c2ccccc2)cc1-c1nn[nH]n1 | 108% (inactive)
O=c1oc2c(cc1-c1ccccc1)c(=O)[nH]c1ccccc12 | 107% (inactive)
CC1=C(Cl)C(=O)c2cc(C)ccc2C1=O | 114% (inactive)

Reference: PubChem BioAssay (NCI)
